# Source: PubChem BioAssay
# HepG2 tox: HepG2 cytotoxicity, counter-screen for TGF-b inhibitors. HepG2 CAGA-GFP viability, ATP luminescence, 18 h. Potency, µM (titrated, usually from 46.1 µM), for the others: top-dose activity change, negative = cytotoxicity, actives largely listed as cytotoxic. 0.76% of 410,000 active. AID 588856; further: potency means the concentration at half of the fitted maximal effect
#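 CellTiter-Glo luminescence gave cytotoxicity after 18 hours at 37 degrees C. The cells were HepG2 CAGA-GFP in 1% FBS DMEM, stimulated with 500 pg/mL TGF-beta after compound addition. %Activity was normalised to no-cell wells (complete cell-killing) and DMSO (no toxicity), and curves were fitted and classified.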
# IL-1B inflam inh: inflammasome signaling inhibition, IL-1 beta readout; activity change, % at 57.5 µM; 4.7% of 360,000 active; THP-1 LPS/ATP IL-1B secretion, AlphaLISA, 16 h; hits give low values; in the data active means activity change below about -50%; inconclusive means mostly about -30% to -49%; further: on the % scale 0 is the no-effect control and ±100 the full control effect
#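 Secreted IL-1B measured by AlphaLISA bead assay after 16 h compound exposure of THP-1 cells; compounds (final up to 57.5 uM) added 1 h before LPS (250 ng/mL) and ATP (1.25 mM) stimulation; lower signal means less secretion.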
# Giardia kill: kills Giardia lamblia; Giardia lamblia trophozoite viability; activity change, % at 7.66 µM, hits read low; 0.15% of 340,000 active; AID 540267; in the data active means activity change below about -80%; inconclusive means between about -30% and that limit;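 further: parasites exposed to compound for two days anaerobically before the ATP read; on the % scale 0 is the no-effect control and ±100 the full control effect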
#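 Viability, read as ATP luminescence: trophozoites at 100 cells/well, compound added, 48 hrs anaerobic at 37 deg C, then 15-30 min room-temperature development before reading.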
# HT1080 IDH1KD tx: HT-1080 IDH1 knockdown cell toxicity (counter line). 2% of 360,000 active. Potency, µM (doses to about 46.1 µM), inactives show top-dose activity, negative = toxicity, hits mostly cytotoxic. HT-1080 IDH1 knockdown viability, ATP luminescence, 48 h;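 further: potency means the concentration at half of the fitted maximal effect; 0% = DMSO wells and -100% = cell-free medium wells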
#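 Viability of IDH1-knockdown HT-1080 fibrosarcoma cells was assessed by CellTiter-Glo after 48 h at 37 °C with titrated compound; concentration-effect curves were classified by fit quality and response size.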
# TGFb inhibitor: inhibitors of TGF-b signaling | HepG2 CAGA-GFP TGF-b/SMAD3 reporter, GFP fluorescence, 18 h; TGF-beta stimulated, 500 pg/mL final | 1.2% of 410,000 active | Potency, µM (titrated, usually from 46.1 µM), for inactives: top-dose activity, negative = inhibition, usual class: inhibitors; further: potency means the concentration at half of the fitted maximal effect; on the % scale 0 is the no-effect control and ±100 the full control effect; nearly all actives have a fitted effect of over 65% in size
#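 HEPG2 CAGA-GFP cells (1000/well, DMEM with 1% FBS) were pre-incubated 2 h at 37 degrees C, given compound by pin tool, then stimulated with TGF-beta at 500 pg/mL final for 18 h before per-cell GFP fluorescence imaging.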
# HT1080-NT tox: kills 2HG-producing HT-1080-NT fibrosarcoma cells; HT-1080-NT fibrosarcoma viability, CellTiter-Glo ATP luminescence, 48 h; Potency, µM (series often up to 46.1 µM), for the others: at the top dose activity, negative = less viability, most hits filed as cytotoxic; 1.6% of 360,000 active; AID 686970;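 further: NT is the 2HG producing partner of a matched IDH1 knockdown line; potency means the concentration at half of the fitted maximal effect; 0% = DMSO-treated cells and -100% = media-only wells without cells; nearly all actives have a fitted effect of over 55% in size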
#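 Viability by CellTiter-Glo luminescence after 48 h compound exposure at 37C of HT-1080-NT cells (750/well, RPMI, 5% FBS). % activity scaled between DMSO wells and medium-only wells, then curve-fitted and categorized by curve class.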
# * marks the source's active call; other numbers are inactive results; ? = inconclusive; . = no result shown; ! = not confirmed by another sample. A selection: hits, their analogues and other compounds. The true share with any hit is near 6.5%. Unless noted, the call rests on the fitted dose curve; in most records, active means well fitted curve in the direction sought with a large enough effect; inconclusive means small, poorly fitted or top-dose-only effect, or another doubt; inactive means no such curve, though single readings can be large; an effect the other way counts as inactive or inconclusive.
SMILES,HepG2 tox,IL-1B inflam inh,Giardia kill,HT1080 IDH1KD tx,TGFb inhibitor,HT1080-NT tox
CCN(CC)CCNC(=S)Nc1ccc2nc(N3CCCC3)cc(C)c2c1,-21%,-66*,-8,?,4%,?
Cc1ccc(Sc2c(C(=O)NCc3cccc(F)c3)[nH]c3ccccc23)cc1,-17%,.,.,.,-11%,.
COC(=O)N/N=C/c1ccc([N+](=O)[O-])s1,-35%,-17,?,?,?,-1%
N#CC(=C1C=CC(=NO)C(Cl)=C1)c1ccc(Cl)cc1,-19%,-54*,0,?,?,-22%
COc1ccc(Nc2cc(C(=O)NCCCN(C)Cc3ccccc3)c3ccccc3n2)cc1,-49%,.,.,.,?,.
CC(=O)c1cccc(-c2csc(N3CCC(C(N)=O)CC3)n2)c1,-9%,.,0,.,2%,.
COc1cccc(C(NC(C)=O)c2nc(-c3cccc(C#N)c3)cs2)c1 (stereo unspecified),-5%,-74*,.,6%,20%,0%
COC(=O)CSc1nc(N)c(C#N)c(-c2ccc(O)cc2)c1C#N,-5%,-70*,-9,6%,4%,-2%
COC1(OC)N=C(N)C2(C#N)C(c3ccc(F)cc3)C12C#N (stereo unspecified),-3%,9,26,8%,?,5%
CC(C)N(C(=O)N1CCN(c2ccnc3cc(Cl)ccc23)CC1)C(C)C,1%,-84*,-23,-21%,0%,-21%
CN1CCN(c2ccc(S(=O)(=O)N3CCCCC3)cc2NC(=O)/C=C/c2ccc(Cl)c([N+](=O)[O-])c2)CC1,-97%,-81*,4,?,?,-15%
CC1CC(C)CN(CCCNC(=O)Cn2ncc3c(=O)oc4ccccc4c32)C1 (stereo unspecified),-19%,-4,7,2%,-1%,14%
CSc1ccccc1NC(=O)CN(C)CC(=O)c1[nH]c(C)c(C(C)=O)c1C,-28%,18,-11,-8%,28%,-3%
CCc1ccc2[nH]c(=O)c(CN(CCN(C)C)C(=S)NCc3ccco3)cc2c1,-14%,-74*,26,?,-3%,-12%
CS(=O)(=O)c1ccccc1-c1nnc(NC(=O)Cc2ccccc2)o1,-28%,-50*,5,1%,?,-17%
O=C(/C=C/c1ccc(F)cc1)NC(=S)Nc1ccccc1C(=O)NC1CCCCC1,-17%,-2,-17,4%,3%,2%
O=C(NCC1CCCO1)C(=O)N/N=C/c1cc(Cl)ccc1O (stereo unspecified),8%,175,10,-28%,?,-9%
COC(=O)c1ccc(Cn2cc(/C=C\[N+](=O)[O-])c3ccccc32)o1,-56%,-102*,-16,?,?,?
COc1cccc(CN2CCC2(C)C(=O)Nc2cccc(Oc3ccccc3)c2)c1F (stereo unspecified),-1%,-21,.,6.5µM*,?,?
CN1c2ccccc2C(C)(C)C12C=Cc1cc(O)ccc1O2 (stereo unspecified),-40%,-74*,4,?,?,?
CCCCN(CCCNC(=O)C1CCN(C(=O)c2cc3sccc3n2C)CC1)Cc1ccccc1,-25%,?,8,?,?,18µM*
COc1cc(C=C2C(=O)c3ccccc3C2=O)ccc1O,-24%,8,-2,-1%,-3%,-1%
Cc1cccc(NC(=O)c2cc3c(=O)n(Cc4cccnc4)ccc3nc2C)c1,-2%,.,.,.,-5%,.
CC(C)(C)CC(C)(C)N=C1Nc2cc(Cl)c(Cl)cc2NC12C[C@H]1CCC(=O)N3CC[C@@H](C2)[C@@H]13 (stereo partly specified),13µM*,-64*,-17,-6%,11µM*,-16%
